Tests used:
[1] = test system: Human papillomavirus type 1a protein E7 (residues 44-93); assay: small molecules binding HPV E7 44-93 – biochemical, small-molecule microarray, residues 44-93, 635 nm fluorescence, primary screen (AID 1108); details: fluorescence 635 nm, higher = more signal;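 note: E7 fragment applied at 1 µg/mL in TBST for 1 h at 4 C; score combines spot fluorescence with its signal to noise ratio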
[2] = hepatitis C replication reporter changes, two-sided – Huh7 cells, luciferase reporter, HCV replication inhibitor project, primary screen (AID 1109); details: Huh7 HCV replicon luciferase reporter, 48 h; higher = more signal;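 note: huh7 hepatoma cells harbouring a luciferase neomycin HCV replicon reporter; luciferase luminescence as measure of HCV replicon replication; test concentration not given here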
[3] = target: Left-right determination factor 2 (Homo sapiens) (UniProt O00292); assay: small molecules binding LEFTY2 protein – biochemical, small-molecule microarray, 635 nm fluorescence scan, primary screen (AID 1110); details: higher = more signal
[4] = target: Calmodulin-1 (Homo sapiens) (UniProt P0DP23); assay: small molecules binding calmodulin-1 with EGTA – biochemical, small-molecule microarray, Cy5-labelled CALM1, profiling panel (AID 1111); details: Cy5-CALM1 binding fluorescence, higher = more signal;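 note: labelled calmodulin applied in Tris saline Tween buffer holding calcium plus EGTA and DTT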
[5] = target: Calmodulin-1 (Homo sapiens) (UniProt P0DP23); assay: small molecules binding Ca-loaded calmodulin-1 – biochemical, small-molecule microarray, Cy5-labelled CALM1, plus calcium, artefact control for SMM control-protein annotation, profiling panel (AID 1112); details: Cy5-CALM1 binding fluorescence, higher = more signal;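 note: score merges spot fluorescence with signal to noise from triplicate slides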
[6] = probe aWnt5a binding to arrayed compounds – biochemical, biotinylated probe, 635/667 nm fluorescence, primary screen (AID 1113); details: small-molecule microarray, higher = more signal;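 note: score merges 667 nm fluorescence intensity with signal-to-noise per printed feature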
[7] = probe aShh binding to arrayed compounds – biochemical, biotinylated probe, 635/667 nm fluorescence, primary screen (AID 1114); details: small-molecule microarray, higher = more signal;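 note: probe is biotin-labelled aShh protein from a stem cell growth factor screen; measures binding of labelled protein to compounds printed on the slide; score merges feature fluorescence at 667 nm with signal-to-noise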
[8] = probe aNog binding to arrayed compounds – biochemical, biotinylated probe, 635/667 nm fluorescence, primary screen (AID 1115); details: small-molecule microarray, higher = more signal;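 note: probe is biotinylated aNog protein used at 0.15 µg/mL for 1 h at 4 C; z-score combines 667 nm fluorescence of each spot with its signal to noise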
[9] = target: Torsin-1A-interacting protein 1 (Homo sapiens) (UniProt Q5JTV8); assay: compound microarray binding of lysate hLAP1 – cell lysate, small-molecule microarray, COS7 lysate, 635/667 nm fluorescence, primary screen (AID 1116); details: 635 nm fluorescence, higher = more signal
[10] = target: Alpha-bungarotoxin (Bungarus multicinctus) (UniProt P60615); assay: compounds binding labelled alpha-BTX control protein – biochemical, small-molecule microarray, Alexa647 label, 635/667 nm fluorescence, artefact control for SMM control protein annotation, profiling panel (AID 1117); details: alpha-BTX-A647 binding fluorescence, higher = more signal
Sequence of Alpha-bungarotoxin (Bungarus multicinctus) (P60615 whole entry, looked up): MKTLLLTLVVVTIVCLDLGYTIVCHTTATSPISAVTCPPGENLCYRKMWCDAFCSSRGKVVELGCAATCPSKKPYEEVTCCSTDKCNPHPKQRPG

Sequence of Left-right determination factor 2 (Homo sapiens) (O00292 whole entry, looked up): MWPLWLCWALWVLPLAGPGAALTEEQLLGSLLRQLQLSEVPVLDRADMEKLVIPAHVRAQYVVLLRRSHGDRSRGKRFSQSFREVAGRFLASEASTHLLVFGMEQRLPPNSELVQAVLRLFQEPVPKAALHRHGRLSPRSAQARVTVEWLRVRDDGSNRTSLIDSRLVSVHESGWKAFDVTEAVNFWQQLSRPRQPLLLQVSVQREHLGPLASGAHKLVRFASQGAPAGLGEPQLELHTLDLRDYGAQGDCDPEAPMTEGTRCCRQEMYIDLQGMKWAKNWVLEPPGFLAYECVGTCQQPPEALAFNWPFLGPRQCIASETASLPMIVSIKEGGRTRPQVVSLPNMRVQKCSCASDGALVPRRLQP
Sequence of Torsin-1A-interacting protein 1 (Homo sapiens) (Q5JTV8 whole entry, looked up): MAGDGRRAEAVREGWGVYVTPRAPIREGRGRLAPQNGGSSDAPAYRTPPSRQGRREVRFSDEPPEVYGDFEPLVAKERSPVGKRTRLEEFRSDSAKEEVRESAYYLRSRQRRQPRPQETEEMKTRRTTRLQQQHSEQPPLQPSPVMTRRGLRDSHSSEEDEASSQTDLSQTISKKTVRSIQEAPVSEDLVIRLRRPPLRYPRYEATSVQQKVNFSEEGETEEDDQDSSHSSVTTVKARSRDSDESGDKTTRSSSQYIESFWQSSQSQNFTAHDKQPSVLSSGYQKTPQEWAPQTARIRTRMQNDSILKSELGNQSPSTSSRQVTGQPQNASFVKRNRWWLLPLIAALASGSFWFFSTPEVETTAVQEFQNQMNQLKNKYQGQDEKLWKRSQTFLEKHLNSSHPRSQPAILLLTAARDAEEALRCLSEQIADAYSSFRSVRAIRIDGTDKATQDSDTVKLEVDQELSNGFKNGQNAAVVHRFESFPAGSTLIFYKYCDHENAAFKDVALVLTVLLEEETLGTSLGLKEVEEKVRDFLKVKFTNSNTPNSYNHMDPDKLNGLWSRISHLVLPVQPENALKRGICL

SMILES | composite z-score [1] | z-score [2] | composite z-score [3] | composite z-score [4] | composite z-score [5] | composite z-score [6] | composite z-score [7] | composite z-score [8] | composite z-score [9] | composite z-score [10]
CCCC[C@@H]1C[C@H]1[C@@H](NC(=O)c1ccccc1)c1ccccc1 | 0.305 | -0.978 | -0.137 | -0.0221 | 0.635 | 0.298 | 0.121 | 2.11 | -0.192 | 0.012
CC(C)[C@H]1COC(=O)N1C(=O)[C@H]1[C@@H](c2ccccc2)N(c2ccccc2)O[C@@H]1C | 0.359 | -0.383 | 0.729 | 0.35 | -0.434 | -0.1 | -0.206 | 0.0373 | 0.15 | 0.107
CC(C)N1C(=O)c2ccccc2[C@](C)(C(=O)NCCCN(C)C)[C@@H]1c1ccc(CO)cc1 | -0.0305 | -0.104 | -0.553 | 0.0958 | -0.0609 | -0.152 | -0.214 | -0.546 | 4.42 | 1.28
O=C(NCc1ccccc1)[C@@H]1c2ccccc2C(=O)N(C2CCCCC2)[C@H]1c1ccc(CO)cc1 | 1.47 | -0.166 | -0.379 | -0.576 | -0.545 | -0.104 | -0.247 | -0.282 | 0.089 | -0.09
C=CCC(OC(C)=O)[C@@H]1[C@@H](N(Cc2ccc(-c3cccc(C(F)(F)F)c3)o2)C(=O)c2ccc(C)cc2)c2cc(OCCCO)ccc2N1C(=O)c1ccc2ccccc2n1 (stereo not given in full) | -0.172 | -0.462 | 0.435 | -0.619 | -0.253 | -0.0478 | 0.278 | 0.276 | -0.0885 | 1.31
C=CCN1C(=O)[C@]2(COC(c3ccc(OCCCO)cc3)=N2)Cc2ccccc21 | 1.17 | -0.347 | -0.352 | -0.0567 | 0.0613 | 0.227 | 0.0253 | 0.795 | 2.59 | 1.48
CC[C@@H]1C=C(C(=O)O)[C@H](c2ccc(C(C)C)cc2)N1S(=O)(=O)c1ccc(C)cc1 | 1.27 | -0.868 | 0.615 | 2.38 | 0.692 | 0.019 | 0.519 | -0.443 | 2.19 | 2.12
COc1ccc([Si](C)(C)[C@H]2[C@H](CC(=O)N(CCO)Cc3ccccc3)O[C@@]3(C(=O)N(Cc4cccc(N5C(=O)c6cccc7cccc5c67)c4)c4ccccc43)[C@@H]2C)cc1 | 0.9 | -4.25 | 0.45 | 0.847 | -0.0174 | -0.107 | -0.165 | 0.0857 | 0.389 | 0.942
O=C(NCC(O)CO)[C@@]1(Cc2ccccc2)N=C(c2ccc(OCCCO)cc2)O[C@H]1c1ccccc1 (stereo not given in full) | 0.546 | -0.99 | -1.13 | 2.01 | 1.36 | -0.241 | 0.334 | -0.57 | 2.48 | 1.77
Cc1c(NC(=O)/C(C#N)=C/C=C/c2ccccc2)c(=O)n(-c2ccccc2)n1C | -0.353 | -0.683 | 0.277 | 0.193 | -0.0357 | -0.145 | -0.416 | -0.49 | -0.296 | 0.754
CCCCCCCCCCC(O)C1C=CC2C(=O)N(c3ccccc3)C(=O)C2N1Nc1ccc([N+](=O)[O-])cc1 (stereo not given) | 1.41 | -2.47 | -0.193 | 1.01 | 0.496 | -0.0263 | -0.0146 | 1.1 | -0.105 | 1
COC(=O)c1nc2oc1CC[C@@H](CO)NC(=O)N(C)Cc1cn(nn1)C[C@H](Cc1ccccc1)NC2=O | -0.205 | 1.34 | -1.11 | -0.423 | 0.376 | -0.129 | 0.0639 | 0.582 | 0.481 | 0.981
[N-]=[N+]=NCc1ccccc1C[C@]1(C(=O)NCCN2CCOCC2)N=C(c2ccc(OCCCO)cc2)O[C@H]1c1ccccc1CN=[N+]=[N-] | 1.43 | -3.91 | 0.278 | 0.86 | 0.368 | -0.124 | -0.146 | -0.158 | 1.59 | 1.28
C=CCN1C(=O)[C@]2(Cc3ccccc31)N=C(c1ccc(OCCCO)cc1)O[C@@H]2c1ccccc1 | 1.41 | -2.74 | 0.319 | 0.731 | -0.313 | 0.219 | -0.108 | 0.431 | 1.75 | 0.152
CO[C@H]1O[C@H](CO)[C@@H](OC(=O)Nc2cccc(F)c2)[C@H](OC(=O)Nc2ccccc2-c2ccccc2)[C@@H]1OC(=O)Nc1ccccc1-c1ccccc1 | 1.16 | -3.61 | 0.343 | 1.95 | 0.283 | 0.0825 | 0.0684 | -0.268 | 1.47 | 1.96
COc1ccc([Si](C)(C)[C@@H]2[C@@H](CCO)O[C@]3(C(=O)N(Cc4ccc(N5C(=O)c6cccc7cccc5c67)cc4)c4ccccc43)[C@H]2C)cc1 | -1.27 | -4.81 | -0.983 | 0.424 | 1.09 | -0.154 | -0.16 | 0.094 | -0.164 | -0.0784
C=C[C@@H](C)[C@@H](OC(=O)Nc1ccc(OC)cc1)c1ccc(O)c2ccccc12 | 0.118 | -1.84 | 0.312 | -0.27 | -0.667 | -0.152 | -0.223 | -0.409 | -0.0999 | -0.511
CN(C)CCCCNC(=O)[C@@H]1C[C@@H]2C(=O)N[C@@H](CCCCN)C(=O)N2[C@@H]1c1cccc(OCCO)c1 | 0.572 | -0.289 | -1.55 | -0.328 | -0.547 | -0.12 | 0.0735 | 0.42 | 0.482 | -0.863
[N-]=[N+]=NCc1ccccc1C[C@]1(C(=O)NCc2ccccc2)COC(c2ccc(OCCCO)cc2)=N1 | 0.953 | -3.59 | -0.0623 | 0.614 | 0.345 | 0.027 | 0.0483 | -0.415 | 1.04 | 0.188
Cc1ccc(S[C@]2(C(=O)NCCCN(C)C)CC(=O)N(C(C)C)[C@@H]2c2ccc(CO)cc2I)cc1 | -0.257 | -2.53 | -0.829 | 0.314 | 0.344 | -0.0748 | -0.0035 | -0.487 | 0.309 | 0.397
O=C(NCc1ccccc1)[C@@H]1c2ccccc2C(=O)N(Cc2cc(F)cc(C(F)(F)F)c2)[C@H]1c1ccc(CO)cc1 | 1.44 | -0.132 | -0.244 | -0.174 | -0.707 | -0.096 | 0.163 | -0.339 | 1.15 | 0.258
CC(C)NC(=O)[C@@H]1c2ccccc2C(=O)N(C2CCCCC2)[C@H]1c1ccc(CO)cc1 | 1.13 | -1.48 | 0.0474 | 0.166 | 0.808 | 0.0279 | -0.195 | 0.342 | 0.416 | 1.01
COC(=O)c1c(CC[C@@H](CO)NC(=O)Nc2ncn[nH]2)oc(C(=O)Cc2ccccc2)c1C(=O)OC | 0.693 | 0.0922 | 0.506 | 0.0262 | -0.828 | -0.243 | 0.158 | -0.0144 | -0.0045 | 0.924
COCCOC(=O)N1C(=O)[C@@]2(c3cc(C#CC4=CCCCC4)ccc31)[C@H](C(=O)N1CCN(c3ncccn3)CC1)[C@H]1C(=O)O[C@H](c3ccccc3)[C@H](c3ccccc3)N1[C@@H]2c1ccc(OCCO)cc1 | 0.973 | -1.46 | 0.819 | 0.585 | -0.252 | 0.0026 | -0.229 | 0.749 | 1.48 | 0.229
COCCOC(=O)N1C(=O)[C@@]2(c3cc(C#CCC(C(=O)OC)C(=O)OC)ccc31)[C@H](c1ccc(OCCO)cc1)N1[C@H](c3ccccc3)[C@H](c3ccccc3)OC(=O)[C@H]1[C@@H]2C(=O)NC[C@H](O)c1ccccc1 | 0.958 | -1.71 | 0.59 | 1.09 | -0.518 | -0.17 | -0.291 | -0.202 | 0.402 | 1.18

— PubChem BioAssay
